Structures are written as SMILES.

Assay [1] addresses RAC-alpha serine/threonine-protein kinase (Homo sapiens) (UniProt P31749). Conditions: at 0.1 µM.
Assay [2] has the same target. Conditions: at 1 µM.
Assay [3] has as its target RAC-beta serine/threonine-protein kinase (Homo sapiens) (UniProt P31751). Conditions: at 0.1 µM.
Assay [4] has the same target. Conditions: at 1 µM.
Assay [5] has as its target RAC-gamma serine/threonine-protein kinase (Homo sapiens) (UniProt Q9Y243). Conditions: at 0.1 µM.
Assay [6] shares this target. Conditions: at 1 µM.
For assay [7], the target named is G protein-coupled receptor kinase 6 (Homo sapiens) (UniProt P43250). Conditions: at 0.1 µM.
G protein-coupled receptor kinase 6 (Homo sapiens), sequence (P43250 whole entry, looked up): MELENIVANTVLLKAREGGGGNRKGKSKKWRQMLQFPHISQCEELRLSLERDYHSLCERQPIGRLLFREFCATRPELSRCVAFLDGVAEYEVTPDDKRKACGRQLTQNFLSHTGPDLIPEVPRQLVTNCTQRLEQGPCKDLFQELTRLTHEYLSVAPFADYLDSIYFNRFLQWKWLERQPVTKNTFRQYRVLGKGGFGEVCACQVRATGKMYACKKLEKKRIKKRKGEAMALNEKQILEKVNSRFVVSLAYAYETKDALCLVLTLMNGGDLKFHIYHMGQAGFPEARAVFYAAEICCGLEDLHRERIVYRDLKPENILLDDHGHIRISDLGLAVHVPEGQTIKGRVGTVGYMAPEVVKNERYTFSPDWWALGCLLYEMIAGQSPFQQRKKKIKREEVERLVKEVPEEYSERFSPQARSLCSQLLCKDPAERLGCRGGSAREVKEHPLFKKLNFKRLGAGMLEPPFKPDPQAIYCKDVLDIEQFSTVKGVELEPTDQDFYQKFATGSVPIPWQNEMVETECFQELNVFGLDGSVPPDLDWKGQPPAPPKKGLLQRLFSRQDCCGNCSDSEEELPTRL
For assay [8] the target is unchanged. Conditions: at 1 µM.
Assay [9] has as its target T1, Rhodopsin kinase GRK7 (Homo sapiens) (UniProt Q8WTQ7).
T1 sequence (whole entry): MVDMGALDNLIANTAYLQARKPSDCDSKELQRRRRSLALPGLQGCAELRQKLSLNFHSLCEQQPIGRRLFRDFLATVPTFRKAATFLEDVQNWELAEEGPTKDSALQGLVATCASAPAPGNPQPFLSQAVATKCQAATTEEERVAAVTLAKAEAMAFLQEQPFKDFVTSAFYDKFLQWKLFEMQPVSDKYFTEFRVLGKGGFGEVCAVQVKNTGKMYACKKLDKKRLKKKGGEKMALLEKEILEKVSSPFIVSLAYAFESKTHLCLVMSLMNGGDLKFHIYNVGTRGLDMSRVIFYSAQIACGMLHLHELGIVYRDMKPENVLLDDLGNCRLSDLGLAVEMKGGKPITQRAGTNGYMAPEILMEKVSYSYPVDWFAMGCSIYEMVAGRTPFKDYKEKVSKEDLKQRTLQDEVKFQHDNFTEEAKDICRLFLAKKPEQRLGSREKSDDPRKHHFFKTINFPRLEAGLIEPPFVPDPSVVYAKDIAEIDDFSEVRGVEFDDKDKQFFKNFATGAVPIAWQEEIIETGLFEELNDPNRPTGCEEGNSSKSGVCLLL
Conditions: at 0.1 µM.

The target of assay [10] is T1, Rhodopsin kinase GRK7 (Homo sapiens). Conditions: at 1 µM.
For assay [11], the target named is Serine/threonine-protein kinase MRCK alpha (Homo sapiens) (UniProt Q5VT25). Conditions: at 0.1 µM.
Serine/threonine-protein kinase MRCK alpha (Homo sapiens), sequence (Q5VT25 whole entry): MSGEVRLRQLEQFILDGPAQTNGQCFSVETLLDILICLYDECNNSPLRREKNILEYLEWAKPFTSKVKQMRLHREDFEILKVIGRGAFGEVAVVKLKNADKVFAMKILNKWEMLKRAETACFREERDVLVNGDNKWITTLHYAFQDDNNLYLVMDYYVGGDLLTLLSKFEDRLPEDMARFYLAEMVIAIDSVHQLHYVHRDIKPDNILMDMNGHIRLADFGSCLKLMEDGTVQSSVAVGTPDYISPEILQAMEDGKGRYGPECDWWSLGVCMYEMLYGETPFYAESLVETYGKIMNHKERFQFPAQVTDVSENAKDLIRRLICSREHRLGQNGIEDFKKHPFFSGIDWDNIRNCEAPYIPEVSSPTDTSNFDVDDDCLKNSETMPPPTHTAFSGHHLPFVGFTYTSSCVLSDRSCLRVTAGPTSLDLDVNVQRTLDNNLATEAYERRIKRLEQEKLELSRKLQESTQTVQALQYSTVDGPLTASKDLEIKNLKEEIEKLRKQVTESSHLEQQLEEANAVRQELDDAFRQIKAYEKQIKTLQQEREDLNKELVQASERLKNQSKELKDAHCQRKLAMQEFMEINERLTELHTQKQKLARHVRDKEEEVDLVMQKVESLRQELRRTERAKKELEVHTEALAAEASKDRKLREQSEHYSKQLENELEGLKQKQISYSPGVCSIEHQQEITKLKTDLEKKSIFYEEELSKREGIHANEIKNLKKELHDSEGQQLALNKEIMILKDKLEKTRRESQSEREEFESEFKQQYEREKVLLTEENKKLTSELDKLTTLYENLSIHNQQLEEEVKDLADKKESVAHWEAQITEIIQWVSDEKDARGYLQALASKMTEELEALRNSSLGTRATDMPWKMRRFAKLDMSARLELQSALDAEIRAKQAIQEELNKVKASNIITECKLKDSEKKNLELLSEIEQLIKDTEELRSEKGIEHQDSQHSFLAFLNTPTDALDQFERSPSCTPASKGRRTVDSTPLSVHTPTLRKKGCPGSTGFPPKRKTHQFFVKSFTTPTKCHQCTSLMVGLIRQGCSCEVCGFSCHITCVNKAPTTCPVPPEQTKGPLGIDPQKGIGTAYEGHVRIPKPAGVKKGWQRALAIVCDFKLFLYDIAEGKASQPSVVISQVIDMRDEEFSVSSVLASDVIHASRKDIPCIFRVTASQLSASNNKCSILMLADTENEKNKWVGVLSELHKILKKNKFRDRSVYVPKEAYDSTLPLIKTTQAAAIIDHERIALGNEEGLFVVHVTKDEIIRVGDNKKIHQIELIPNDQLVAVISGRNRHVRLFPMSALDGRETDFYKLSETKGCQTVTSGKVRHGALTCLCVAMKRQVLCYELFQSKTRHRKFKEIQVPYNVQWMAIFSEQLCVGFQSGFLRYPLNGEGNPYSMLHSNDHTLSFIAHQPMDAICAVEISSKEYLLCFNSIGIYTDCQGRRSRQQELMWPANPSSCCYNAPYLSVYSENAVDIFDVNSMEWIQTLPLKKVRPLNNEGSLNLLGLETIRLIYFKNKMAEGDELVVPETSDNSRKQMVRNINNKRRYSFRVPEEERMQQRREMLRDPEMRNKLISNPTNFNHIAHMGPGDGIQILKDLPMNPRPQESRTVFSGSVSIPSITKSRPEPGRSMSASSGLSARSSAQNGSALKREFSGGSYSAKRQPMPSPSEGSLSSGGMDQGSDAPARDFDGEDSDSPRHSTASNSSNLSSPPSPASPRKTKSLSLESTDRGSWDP
Assay [12] has the same target. Conditions: at 1 µM.
Assay [13] deals with Serine/threonine-protein kinase MRCK beta (Homo sapiens) (UniProt Q9Y5S2). Conditions: at 0.1 µM.
For assay [14] the target is unchanged. Conditions: at 1 µM.
In assay [15] the target is Ribosomal protein S6 kinase alpha-5 (Homo sapiens) (UniProt O75582). Conditions: at 0.1 µM.
Ribosomal protein S6 kinase alpha-5 (Homo sapiens), sequence (O75582 whole entry, looked up): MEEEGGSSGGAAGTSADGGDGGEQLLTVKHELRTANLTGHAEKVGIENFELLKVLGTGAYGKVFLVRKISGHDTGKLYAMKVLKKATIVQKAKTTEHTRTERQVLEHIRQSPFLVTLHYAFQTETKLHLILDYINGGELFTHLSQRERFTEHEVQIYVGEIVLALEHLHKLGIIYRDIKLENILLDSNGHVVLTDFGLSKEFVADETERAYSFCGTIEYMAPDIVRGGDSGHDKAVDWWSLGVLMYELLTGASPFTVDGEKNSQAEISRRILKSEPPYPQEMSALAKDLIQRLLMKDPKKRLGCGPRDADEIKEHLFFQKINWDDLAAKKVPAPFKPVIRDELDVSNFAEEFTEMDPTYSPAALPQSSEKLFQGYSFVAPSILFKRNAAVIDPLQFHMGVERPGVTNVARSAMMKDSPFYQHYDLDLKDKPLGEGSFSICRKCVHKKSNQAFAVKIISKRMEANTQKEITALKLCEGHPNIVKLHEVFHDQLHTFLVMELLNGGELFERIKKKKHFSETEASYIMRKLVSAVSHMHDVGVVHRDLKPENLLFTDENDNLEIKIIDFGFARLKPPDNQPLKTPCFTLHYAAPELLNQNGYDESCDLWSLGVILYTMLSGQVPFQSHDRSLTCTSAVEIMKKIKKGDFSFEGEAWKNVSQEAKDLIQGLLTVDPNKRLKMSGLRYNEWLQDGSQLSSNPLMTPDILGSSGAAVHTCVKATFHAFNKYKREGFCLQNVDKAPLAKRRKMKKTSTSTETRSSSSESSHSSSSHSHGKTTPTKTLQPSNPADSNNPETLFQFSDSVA
Assay [16] shares this target. Conditions: at 1 µM.
Assay [17] deals with Ribosomal protein S6 kinase alpha-4 (Homo sapiens) (UniProt O75676). Conditions: at 0.1 µM.
Assay [18] has the same target. Conditions: at 1 µM.
The target in assay [19] is Ribosomal protein S6 kinase beta-1 (Homo sapiens) (UniProt P23443). Conditions: at 0.1 µM.
Ribosomal protein S6 kinase beta-1 (Homo sapiens), sequence (P23443 whole entry, looked up): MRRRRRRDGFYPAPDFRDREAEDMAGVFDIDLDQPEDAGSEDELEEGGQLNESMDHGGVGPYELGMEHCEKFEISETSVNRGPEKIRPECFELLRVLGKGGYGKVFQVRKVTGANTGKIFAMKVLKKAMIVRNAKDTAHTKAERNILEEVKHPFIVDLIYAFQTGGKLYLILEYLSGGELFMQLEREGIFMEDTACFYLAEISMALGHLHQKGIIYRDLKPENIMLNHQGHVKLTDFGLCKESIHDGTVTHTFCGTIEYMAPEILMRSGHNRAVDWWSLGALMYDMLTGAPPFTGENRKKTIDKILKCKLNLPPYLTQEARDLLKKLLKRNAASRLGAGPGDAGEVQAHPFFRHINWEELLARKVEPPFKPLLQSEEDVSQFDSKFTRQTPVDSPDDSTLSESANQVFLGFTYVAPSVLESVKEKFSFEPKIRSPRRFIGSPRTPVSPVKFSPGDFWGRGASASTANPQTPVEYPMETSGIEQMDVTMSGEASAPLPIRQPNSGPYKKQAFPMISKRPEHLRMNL
Assay [20] has the same target. Conditions: at 1 µM.

RAC-gamma serine/threonine-protein kinase (Homo sapiens), sequence (Q9Y243 whole entry): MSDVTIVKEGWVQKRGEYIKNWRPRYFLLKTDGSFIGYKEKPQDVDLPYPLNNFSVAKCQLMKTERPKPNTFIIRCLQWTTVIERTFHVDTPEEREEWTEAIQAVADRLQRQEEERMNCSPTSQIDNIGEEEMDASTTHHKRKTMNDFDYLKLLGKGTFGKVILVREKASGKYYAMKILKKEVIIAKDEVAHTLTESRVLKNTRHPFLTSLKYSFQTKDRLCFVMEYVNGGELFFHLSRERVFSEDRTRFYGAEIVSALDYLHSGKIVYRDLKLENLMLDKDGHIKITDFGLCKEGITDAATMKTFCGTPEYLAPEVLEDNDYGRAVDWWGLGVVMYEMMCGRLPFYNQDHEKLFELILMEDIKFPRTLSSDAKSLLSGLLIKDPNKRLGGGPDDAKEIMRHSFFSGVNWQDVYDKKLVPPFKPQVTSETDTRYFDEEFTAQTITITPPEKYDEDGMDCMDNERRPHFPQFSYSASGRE
RAC-alpha serine/threonine-protein kinase (Homo sapiens), sequence (P31749 whole entry): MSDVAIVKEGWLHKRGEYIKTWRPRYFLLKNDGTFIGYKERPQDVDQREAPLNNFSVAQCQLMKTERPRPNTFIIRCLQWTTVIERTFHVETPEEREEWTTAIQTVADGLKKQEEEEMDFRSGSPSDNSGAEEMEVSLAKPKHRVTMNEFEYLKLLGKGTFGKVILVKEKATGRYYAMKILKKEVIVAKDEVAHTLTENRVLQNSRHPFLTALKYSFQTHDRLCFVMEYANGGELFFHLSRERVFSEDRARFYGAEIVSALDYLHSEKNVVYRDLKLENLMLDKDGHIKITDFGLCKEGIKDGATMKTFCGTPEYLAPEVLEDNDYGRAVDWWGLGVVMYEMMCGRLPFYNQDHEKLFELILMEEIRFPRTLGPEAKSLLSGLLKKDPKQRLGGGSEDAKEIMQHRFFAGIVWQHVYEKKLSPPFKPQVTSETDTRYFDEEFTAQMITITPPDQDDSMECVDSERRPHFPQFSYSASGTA
RAC-beta serine/threonine-protein kinase (Homo sapiens), sequence (P31751 whole entry): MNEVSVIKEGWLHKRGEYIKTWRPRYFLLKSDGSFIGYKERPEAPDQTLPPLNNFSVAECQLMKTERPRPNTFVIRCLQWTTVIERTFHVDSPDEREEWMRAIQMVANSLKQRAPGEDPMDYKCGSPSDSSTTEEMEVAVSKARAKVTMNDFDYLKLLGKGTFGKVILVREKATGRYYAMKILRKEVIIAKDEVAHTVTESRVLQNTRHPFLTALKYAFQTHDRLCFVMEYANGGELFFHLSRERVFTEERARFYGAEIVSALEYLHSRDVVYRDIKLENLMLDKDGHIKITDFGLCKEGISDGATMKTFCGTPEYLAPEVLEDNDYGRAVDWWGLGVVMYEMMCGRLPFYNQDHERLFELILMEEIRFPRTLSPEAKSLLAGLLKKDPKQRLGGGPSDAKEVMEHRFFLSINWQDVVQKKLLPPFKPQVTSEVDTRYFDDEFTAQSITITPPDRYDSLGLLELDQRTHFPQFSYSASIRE

The inhibition is the drop in the measured response relative to a control, in per cent. In the case of `O=C(Nc1n[nH]c2nc(-c3ccc(O)cc3)c(Br)cc12)C1CC1`, the inhibition in [1] was determined as 0.84%; in assay [2], 2.07%; in assay [3] it was 2.21%; in [4] it was 3.12%; in [5], 3.32%; in assay [6] it was 12.5%. For the same compound, the inhibition in assay [7] is 11.6%; in [8], 32.6%; in assay [9], 5.77%; in assay [10], 17.4%; in [11], 1.56%; in assay [12], 13.5%. Moreover, the inhibition came out at 1.77% in [13]; 15.5% in assay [14]; 5.22% in [15]; 13.6% in assay [16]; 2.78% in assay [17]; 6.3% in [18]. For the same compound, the figures for the inhibition in assay [19] and in assay [20] were 2.07% and 6.85%, respectively.
With `COc1cc(N2CCN(C(C)C)CC2)ccc1Nc1nc(Nc2ccc(F)cc2C(=O)NC[C@@H](O)CO)c2cc[nH]c2n1`, the inhibition is -3.58% in [1]; -2.63% in [2]; 0.2% in assay [3]; -1.3% in [4]; -2.3% in assay [5]; -1.37% in [6]. Moreover, the inhibition was 9.59% in assay [7]; 13% in assay [8]; 5.2% in [9]; 13.3% in [10]; -0.84% in [11]; 3.26% in assay [12]. For the same compound, the inhibition in assay [13] is -0.21%; in assay [14], -1.04%; in assay [15], 2.19%; in assay [16], 2.99%; in assay [17], 3.14%; in assay [18], 4.18%. For the same compound, the inhibition was found to be 1.29% in assay [19] and 2.5% in [20].
Turning to `COc1cc2ncn(-c3cc(OCc4cccs4)c(C(N)=O)s3)c2cc1OC`, the inhibition in assay [1] is -2.85%; in assay [2], -1.83%; in assay [3] it was -1.63%; in assay [4], -2.73%; in [5], -3.06%; in assay [6] it was -3.04%. The inhibition in [7] was found to be 4.35%; in assay [8], 17.9%; in assay [9] it was 5.59%; in assay [10] it was 13%; in [11], 2.82%; in assay [12], 7.52%. Besides, the inhibition in assay [13] was 1.67%; in assay [14], 1.38%; in assay [15] it was 2.22%; in assay [16], 5.4%; in assay [17], 4.25%; in assay [18] it was 8%. The inhibition in assay [19] is 1.35%; in [20], 3.91%.
As for `Cc1nnc(-c2ccc(C)c(-c3ccc(C(=O)NCc4ccc(Cl)cc4)cc3)c2)o1`, the inhibition was -1.66% in assay [1]; -2.4% in assay [2]; 0.03% in [3]; -2.39% in assay [4]; 0.07% in assay [5]; -0.93% in assay [6]. Moreover, the inhibition in assay [7] is 5.17%; in [8], 5.38%; in [9] it was 4.29%; in assay [10], 9.45%; in assay [11], 0.16%; in [12], 1.24%. Moreover, the inhibition was 0.69% in [13]; -0.22% in assay [14]; 1.45% in [15]; 1.55% in assay [16]; 3.07% in assay [17]; 3.61% in [18]. Moreover, the inhibition in assay [19] was 1.21%; in assay [20], 2.04%.
`CCN(CC)Cc1ccc(Nc2nccc(-c3cnn4ncccc34)n2)cc1`: the inhibition in assay [1] is -2.02%; in assay [2] it was -1.93%; in assay [3], -2.76%; in [4], -2.22%; in assay [5], -1.29%; in assay [6] it was -1.26%. Besides, the inhibition stood at 2.33% in [7]; 1.08% in assay [8]; 10.6% in assay [9]; 3.71% in assay [10]; 2.38% in assay [11]; 4.32% in assay [12]. Also, the inhibition in assay [13] was 0.71%; in assay [14], 4.53%; in assay [15], 0.66%; in [16], 2.51%; in assay [17], 2.43%; in assay [18] it was 7.32%. In addition, the values for the inhibition in assay [19] and in [20] were 1.81% and 7.85%, respectively.
In the case of `NS(=O)(=O)c1ccc(N/N=C2\C(=O)Nc3ccc(C(=O)NCCCn4ccnc4)cc32)cc1`, the inhibition in [1] is -0.12%; in [2] it was 0.95%; in assay [3], 2.05%; in assay [4], 2.17%; in [5], 0.96%; in assay [6] it was 2.49%. Further, the inhibition turned out to be 5.79% in assay [7]; 16.3% in assay [8]; 7.64% in assay [9]; 18% in assay [10]; 0.3% in [11]; 7.89% in assay [12]. Besides, the inhibition in [13] turned out to be 0.34%; in assay [14] it was 5.24%; in [15] it was 9.46%; in assay [16] it was 11.1%; in assay [17], 3.85%; in [18], 13.7%. For the same compound, the inhibition is 1.91% in assay [19] and 8.54% in [20].
Turning to `Fc1ccc(-c2nc3n(c2-c2ccncc2)CCS3)cc1`, the inhibition is -2.42% in assay [1]; -2.29% in assay [2]; -1.68% in [3]; -1.83% in assay [4]; -1.74% in assay [5]; -2.44% in [6]. The inhibition was 2.79% in assay [7]; -0.16% in assay [8]; 2.77% in [9]; 5.18% in assay [10]; 0.18% in assay [11]; 2.85% in [12]. The inhibition worked out at 1.28% in assay [13]; 3.22% in assay [14]; 2.74% in assay [15]; 3.92% in assay [16]; 1.65% in assay [17]; 5.1% in assay [18]. Moreover, the inhibition in [19] was determined as 2.08%; in [20] it was 2.54%.

Values taken from ChEMBL document CHEMBL1961873, “Compounds: GSK PKIS; Assays: Nanosyn kinase panel” (2012).
